Experimental findings from PubChem BioAssay are described below.

Assay [1] is described as follows: nonspecific voltage dye response without TRPC6 – cell-based, parental HEK293, counter-screen for TRPC6 modulator project, confirmation (AID 488924;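 active means membrane potential signal moves up or down beyond 5 SD from buffer-only wells, on both duplicate plates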). Particulars: parental HEK293, membrane potential dye fluorescence; at 10 µM.
The nature of assay [2]: membrane potential response modulators in host HEK293 cells – cell-based, second counter-screen, parental HEK293, membrane potential dye, counter-screen for TRPC6 modulator project, confirmation (AID 488926;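 active means membrane potential signal drops by more than 5 SD from the mean control signal, in both duplicate plates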;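 on inhibition: plate controls were acetylcholine ECmax control wells for no effect and buffer only wells for full effect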). Particulars: parental HEK293, membrane potential dye fluorescence, at 10 µM, after compound, maximal acetylcholine stimulation; hits give high values.
In assay [3] the test system is Transient receptor potential cation channel subfamily C member 4 (mouse). Description: off-target membrane potential effects via mouse TRPC4 – cell-based, HEK293 TRPC4/mu-opioid, membrane potential dye, selectivity assay for TRPC6 modulator project, confirmation (AID 488927;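 active means membrane potential signal moved up or down beyond 5 SD of buffer control wells, in both duplicate plates, actives on both sides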;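 on percent change from control (negative = decrease, positive = increase): plate controls were assay buffer wells for no effect and DAMGO maximal-effect wells for full effect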). Particulars: membrane potential fluorescence, at 10 µM.
In assay [4] the test system is TRPC4 (transient receptor potential cation channel C4), mouse. Description: DAMGO-evoked mouse TRPC4 response blockade – cell-based, second screen, HEK293 TRPC4/mu-opioid, membrane potential dye, selectivity assay for TRPC6 modulator project, confirmation (AID 488928;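 active means drop in membrane potential signal beyond 5 SD of the control wells in both duplicate plates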;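 further: TRPC4 counter screen for TRPC6 hits run under conditions tuned for TRPC6 not TRPC4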). Particulars: membrane potential dye fluorescence, at 10 µM, stimulated with maximal-effect DAMGO; hits give high values.

The target in assay [5] is Short transient receptor potential channel 6 (Mus musculus) (UniProt Q61143). Description: blockers of TRPC6 cation channel activity – HEK293 cells, membrane potential dye, duplicate, confirmation (AID 488960).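 On inhibition: integrated fluorescence ratio of peak minus minimum over baseline after agonist.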 Particulars: ACh-evoked depolarization, at 10 µM; hits give high values.
Assay [6] shares this target. The experiment in a line: mouse TRPC6 channel activators, confirmation, HEK293 cells, membrane potential dye, duplicate (AID 488961;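 active means ratio signal rise beyond 5 SD above unstimulated control wells' mean, seen in both duplicate runs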;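 on activation: plate controls were buffer EC0 wells for no effect and acetylcholine ECmax response for full effect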). Particulars: HEK293-TRPC6 membrane potential dye fluorescence, FDSS, at 10 µM; hits give high values.
For assay [7], the target named is Potassium voltage-gated channel subfamily KQT member 1 (Homo sapiens) (UniProt P51787). Description: blockers of human KCNQ1 channel – cell-based, Tl flux, duplicate, confirmation (AID 588353;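 active means primary screen active, with duplicate mean exceeding buffer control mean plus 3 SD of buffer wells, cut at about 28% in these data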;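 further: 0% = buffer control ratio and 100% = XE991 inhibitor control ratio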). Particulars: KCNQ1 cell line, FluxOR thallium flux fluorescence, at 10 µM, hits give high values.
Assay [8] in a line: nonspecific activity in CHO-K1 cells without KCNQ1 – parental CHO cells, Tl flux, counter-screen for KCNQ1 inhibitor project (AID 588366;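 active means mean of duplicate thallium-flux fluorescence ratios in parental host cells more than 5 SD below the buffer control mean, cut at about 0.38 in these data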;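 further: ratio is peak minus minimum fluorescence divided by baseline fluorescence; actives read low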). Particulars: parental CHO-K1, FluxOR thallium flux fluorescence ratio; at 10 µM; hits give low values; zero means no signal rise above baseline.
The target of assay [9] is Potassium voltage-gated channel subfamily KQT member 2 (Rattus norvegicus) (UniProt O88943). Description: block of rat KCNQ2 potassium channel – cell-based, selectivity assay for KCNQ1 inhibitor project (AID 651746;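 active means mean percent inhibition of the KCNQ2 thallium signal more than 5 SD above the buffer-only control wells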;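 further: 0% = buffer control wells and 100% = XE-991 inhibitor control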). Particulars: KCNQ2 cells, FluxOR thallium flux fluorescence, at 10 µM; hits give high values.
Assay [10] deals with Potassium voltage-gated channel subfamily E member 1 (Homo sapiens) + Potassium voltage-gated channel subfamily KQT member 1 (Homo sapiens) (UniProt P15382+P51787). The experiment in a line: block of human IKs channel complex – CHO-K1 cells, thallium flux, FluxOR, selectivity assay for KCNQ1 inhibitor project (AID 652147;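 active means mean percent inhibition of duplicate wells above the buffer-only control mean plus 3 SD of those controls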;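 further: 0% = buffer only wells and 100% = XE-991 inhibitor control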). Particulars: KCNQ1/KCNE1 cells, FluxOR thallium flux fluorescence, at 10 µM; hits give high values.

Assay [11] can be described thus: nonspecific flux increase, KCNQ1-free cells – parental CHO cells, counter-screen for KCNQ1 potentiator project (AID 493006;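 active means duplicate-averaged activation above buffer control mean plus 5 SD of those controls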;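 further: fluorescence ratio of max minus min over baseline after K+ and Tl+ depolarization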). Particulars: parental CHO-K1 cells, FluxOR thallium flux, at 10 µM; hits give high values.
Assay [12] concerns the target Potassium voltage-gated channel subfamily KQT member 1 (Homo sapiens) (UniProt P51787). The experiment in a line: enhancement of KCNQ1 channel thallium flux – FluxOR thallium flux, CHO cells, duplicates, confirmation (AID 493007;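 active means potentiation averaged over duplicate wells exceeding buffer-only control mean by more than 3 SD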;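 further: 0% = buffer-only wells and 100% = R-L3 activator control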). Particulars: KCNQ1 cell line, FluxOR thallium flux fluorescence, at 10 µM; hits give high values, % of reference activator effect, buffer zero.

For assay [13], the target named is Potassium voltage-gated channel subfamily KQT member 2 (Rattus norvegicus) (UniProt O88943). The experiment in a line: KCNQ2 thallium flux enhancement – KCNQ2-CHO-K1 cells, selectivity assay for KCNQ1 potentiator project (AID 493009;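 active means mean duplicate potentiation above the buffer control mean plus 5 SD of buffer wells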;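 further: assay conditions were tuned for KCNQ1 rather than KCNQ2 modulators; signal is max minus min fluorescence divided by baseline after thallium stimulus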). Particulars: FluxOR thallium flux fluorescence, at 10 µM; hits give high values, scaled: buffer 0, activator control 100.
For assay [14], the target named is Potassium voltage-gated channel subfamily KQT member 1 (Homo sapiens) (UniProt P51787). Description: KCNQ1 activators by electrophysiology – IonWorks patch clamp, KCNQ1-CHO cells, orthogonal assay for KCNQ1 potentiator project, confirmation (AID 493184;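 active means current rise at least 3 SD above the untreated control mean in each of two repeat wells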). Particulars: automated patch clamp current, at 10 µM; hits give high values.

Structures are written as SMILES. Values without a mark were called inactive. Some of the results follow. Calls of active or inactive are those of the source.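 How the source made its calls, unless noted: active means fluorescence ratio falls more than 5 SD below the full-stimulation control mean, in both duplicate runs; inactive means the rest.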

Short transient receptor potential channel 6 (Mus musculus), sequence (Q61143 whole entry, looked up): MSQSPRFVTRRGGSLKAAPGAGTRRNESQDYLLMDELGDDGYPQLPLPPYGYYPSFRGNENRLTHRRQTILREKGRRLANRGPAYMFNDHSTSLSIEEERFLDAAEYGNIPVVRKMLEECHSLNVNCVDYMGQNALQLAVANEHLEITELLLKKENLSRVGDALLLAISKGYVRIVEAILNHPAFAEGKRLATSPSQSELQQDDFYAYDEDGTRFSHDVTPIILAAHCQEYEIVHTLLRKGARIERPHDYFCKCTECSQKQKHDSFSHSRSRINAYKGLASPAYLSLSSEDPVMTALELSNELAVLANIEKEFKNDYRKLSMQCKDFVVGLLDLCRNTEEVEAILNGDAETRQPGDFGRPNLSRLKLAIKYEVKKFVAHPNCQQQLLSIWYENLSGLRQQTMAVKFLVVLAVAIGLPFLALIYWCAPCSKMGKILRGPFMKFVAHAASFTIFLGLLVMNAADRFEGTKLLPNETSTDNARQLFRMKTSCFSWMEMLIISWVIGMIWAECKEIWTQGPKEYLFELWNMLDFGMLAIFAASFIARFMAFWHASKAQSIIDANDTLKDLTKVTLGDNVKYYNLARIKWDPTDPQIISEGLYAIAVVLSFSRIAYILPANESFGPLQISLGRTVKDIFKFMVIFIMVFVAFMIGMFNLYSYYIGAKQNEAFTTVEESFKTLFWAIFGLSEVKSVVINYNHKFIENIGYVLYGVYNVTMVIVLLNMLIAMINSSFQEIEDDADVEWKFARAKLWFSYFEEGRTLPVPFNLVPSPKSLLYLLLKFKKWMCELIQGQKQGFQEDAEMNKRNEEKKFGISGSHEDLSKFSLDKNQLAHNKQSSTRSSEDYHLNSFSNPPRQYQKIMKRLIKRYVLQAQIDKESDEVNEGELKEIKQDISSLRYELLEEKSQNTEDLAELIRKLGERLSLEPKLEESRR
Potassium voltage-gated channel subfamily KQT member 1 (Homo sapiens), sequence (P51787 whole entry, looked up): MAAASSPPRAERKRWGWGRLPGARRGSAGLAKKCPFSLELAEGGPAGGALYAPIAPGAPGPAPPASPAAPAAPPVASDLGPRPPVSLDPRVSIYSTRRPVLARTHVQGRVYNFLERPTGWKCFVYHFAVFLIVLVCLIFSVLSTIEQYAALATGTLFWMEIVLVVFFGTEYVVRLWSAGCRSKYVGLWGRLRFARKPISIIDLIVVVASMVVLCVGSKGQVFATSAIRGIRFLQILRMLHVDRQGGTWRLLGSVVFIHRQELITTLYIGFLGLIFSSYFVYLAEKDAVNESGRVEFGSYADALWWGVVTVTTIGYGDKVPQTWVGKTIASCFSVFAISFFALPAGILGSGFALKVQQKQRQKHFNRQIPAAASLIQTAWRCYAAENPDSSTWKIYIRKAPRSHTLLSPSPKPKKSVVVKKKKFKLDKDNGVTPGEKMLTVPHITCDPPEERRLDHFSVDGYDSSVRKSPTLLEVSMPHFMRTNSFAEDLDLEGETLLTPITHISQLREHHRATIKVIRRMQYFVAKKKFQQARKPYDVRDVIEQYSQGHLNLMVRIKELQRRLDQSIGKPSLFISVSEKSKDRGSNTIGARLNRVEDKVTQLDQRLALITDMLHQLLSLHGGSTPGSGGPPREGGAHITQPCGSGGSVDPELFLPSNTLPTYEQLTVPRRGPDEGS
Potassium voltage-gated channel subfamily KQT member 2 (Rattus norvegicus), sequence (O88943 whole entry, looked up): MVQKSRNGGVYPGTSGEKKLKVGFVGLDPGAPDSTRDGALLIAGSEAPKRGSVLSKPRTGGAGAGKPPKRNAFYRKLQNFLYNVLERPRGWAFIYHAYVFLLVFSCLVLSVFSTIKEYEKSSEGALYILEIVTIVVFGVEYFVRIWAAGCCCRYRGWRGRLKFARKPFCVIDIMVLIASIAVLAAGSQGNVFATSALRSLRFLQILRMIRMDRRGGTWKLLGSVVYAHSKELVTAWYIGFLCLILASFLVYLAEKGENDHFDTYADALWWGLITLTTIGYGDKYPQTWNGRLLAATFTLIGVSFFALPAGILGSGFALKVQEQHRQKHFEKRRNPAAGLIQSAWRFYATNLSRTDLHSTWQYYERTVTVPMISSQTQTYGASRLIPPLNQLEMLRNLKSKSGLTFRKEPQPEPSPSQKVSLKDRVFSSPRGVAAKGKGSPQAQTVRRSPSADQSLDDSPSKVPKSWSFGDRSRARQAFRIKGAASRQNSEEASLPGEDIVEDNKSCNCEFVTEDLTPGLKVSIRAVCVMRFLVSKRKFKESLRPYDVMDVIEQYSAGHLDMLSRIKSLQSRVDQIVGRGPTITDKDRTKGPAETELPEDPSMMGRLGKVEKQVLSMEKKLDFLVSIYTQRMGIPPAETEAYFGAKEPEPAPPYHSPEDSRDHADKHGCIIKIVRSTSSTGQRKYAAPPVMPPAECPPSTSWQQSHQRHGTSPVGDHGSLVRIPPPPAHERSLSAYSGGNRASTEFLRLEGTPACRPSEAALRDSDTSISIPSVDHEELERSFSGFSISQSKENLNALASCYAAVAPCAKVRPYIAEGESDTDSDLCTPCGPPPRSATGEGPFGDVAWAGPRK
Potassium voltage-gated channel subfamily E member 1 (Homo sapiens) + Potassium voltage-gated channel subfamily KQT member 1 (Homo sapiens), sequence (P51787 whole entry, looked up): as the sequence (P51787 whole entry, looked up) above

As for `c1ccc(C2CNCc3c2ccc2ccccc32)cc1` (configuration not stated), the result in [1], in assay [2], in assay [3] and in assay [6] was inactive. The inhibition in assay [4] is 81.5% (active); in assay [5], 58% (active).
For `COc1cc(CNCCN(C)C)ccc1OCc1c(F)cccc1Cl`, in assay [1], the membrane potential signal change is 142% (active). Also, the result in [2] and in assay [5] was inactive. Further, the percent change from control (negative = decrease, positive = increase) in [3] is 15.5% (active). Further, the inhibition in assay [4] is 49% (active). The activation in assay [6] was 56% (active).
Regarding `CCCN(CCc1ccccc1)C1CCc2c(O)cccc2C1` (configuration not stated), the membrane potential signal change in assay [1] was 202% (active). Besides, the result in [2] and in [5] was inactive. The percent change from control (negative = decrease, positive = increase) in [3] was 45.5% (active). Moreover, the inhibition in assay [4] is 68.5% (active). In [6], the activation was 88.5% (active).
With `COC(=O)c1ccccc1NC(=O)C1CCN(S(=O)(=O)c2cc(OC)ccc2OC)CC1`, the outcome in assay [1], in assay [2], in assay [4] and in [5] was inactive. Also, the percent change from control (negative = decrease, positive = increase) in [3] is 13% (active).
Turning to `CCCCN(CCCC)CC(O)Cn1c2ccccc2c(=O)c2ccccc21` (configuration not stated), the outcome in assay [1], in [2] and in assay [3] was inactive. In addition, the values for the inhibition in assay [4] and in assay [5] were 85.5% (active) and 69% (active), respectively.
As to `CCC(C)NCCOCCOc1ccc(Br)cc1C` (configuration not stated), the membrane potential signal change in assay [1] is 94% (active). In addition, the result in assay [2], in assay [4] and in [5] was inactive. Also, the percent change from control (negative = decrease, positive = increase) in [3] was 21% (active).
For the molecule `CC(C)C(c1nnnn1CCc1ccccc1)N1CCN(C(=O)c2ccco2)CC1` (configuration not stated), in assay [1], the membrane potential signal change is 153% (active). The inhibition is 85.5% (active) in [2] and 70% (active) in [5]. Besides, in assay [3], the percent change from control (negative = decrease, positive = increase) is 27.5% (active). Further, in assay [4], the outcome was inactive.
On to `O=C(C[n+]1ccc2c(c1)nnn2-c1ccccc1)c1ccc(Cl)cc1`, for which the membrane potential signal change in [1] was -110% (active). Besides, the outcome in [2] and in [6] was inactive. Besides, in assay [3], the percent change from control (negative = decrease, positive = increase) was -37.5% (active). For the same molecule, the inhibition is 62% (active) in [4] and 56% (active) in assay [5].
On to `CCN(CC)S(=O)(=O)c1ccc(N2CC(C(=O)NCc3cccnc3)CC2=O)cc1` (configuration not stated), for which the result in [1], in assay [2], in assay [3], in [4], in [5] and in assay [6] was inactive.
As to `CC(C)c1ccc(NC(=O)Cn2ncc3ccccc32)cc1`, the result in assay [1], in assay [2], in assay [3], in [4], in assay [5] and in assay [6] was inactive.
With `COc1ccc(-c2nnc(NC(=O)CS(=O)(=O)c3ccc(Cl)cc3)o2)c(OC)c1`, the membrane potential signal change in assay [1] was 86% (active). Besides, the outcome in [2], in [3], in assay [4] and in assay [5] was inactive. Also, in assay [6], the activation was 46.5% (active).
On to `N=c1c2c3c(sc2ncn1CCCN1CCOCC1)CCCCC3`, for which the outcome in [1], in [2], in assay [3], in assay [5] and in assay [6] was inactive. Moreover, the inhibition in assay [4] is 52.5% (active).
For `O=[N+]([O-])c1ccccc1Nc1ccc(O)cc1`, in [1], the membrane potential signal change is -186% (active). In addition, the outcome in assay [2], in assay [5] and in assay [6] was inactive. The percent change from control (negative = decrease, positive = increase) in assay [3] is -32% (active). Moreover, the inhibition in assay [4] is 61.5% (active).
Regarding `O=C(Nc1cccc(Cl)c1)Nc1ccccc1NS(=O)(=O)c1cccs1`, the result in assay [1], in assay [2], in assay [5] and in [6] was inactive. Besides, the percent change from control (negative = decrease, positive = increase) in [3] is -12.5% (active). Further, the inhibition in [4] was 36.5% (active); in assay [7], 122% (active); in assay [9], 78.7% (active); in assay [10], 109% (active). In addition, the fluorescence ratio (Tl flux) in assay [8] was 0.346 (active).
In the case of `CC(C)(C)Nc1nc(-c2ccccn2)nc2ccccc12`, the membrane potential signal change in assay [1] is -424% (active). The inhibition is 77% (active) in assay [2], 74% (active) in assay [4] and 56.5% (active) in assay [5]. Also, in assay [3], the percent change from control (negative = decrease, positive = increase) is -58% (active). Further, in [6], the result was inactive.
For the molecule `CC(=O)c1cc(NC(=O)c2ccccc2)c(=O)oc1/C=C/N(C)C`, in assay [1], the membrane potential signal change was 868% (active). The inhibition is 196% (active) in assay [2] and 35.5% (active) in assay [4]. Further, the percent change from control (negative = decrease, positive = increase) in assay [3] was 43% (active). Besides, the outcome in [5] and in assay [6] was inactive.
For the molecule `CN1CCN(c2nc(Nc3ccc(O)cc3)nc3ccccc23)CC1`, the membrane potential signal change in assay [1] was -221% (active). Moreover, the inhibition in assay [2] is 65.5% (active); in [4] it was 71% (active); in [5] it was 67.5% (active). Besides, in assay [3], the percent change from control (negative = decrease, positive = increase) is -38% (active). In addition, the molecule was classed as inactive in assay [6].
Consider `CCCCCCn1cc(C(=O)O)c(=O)c2cc(F)c(N3CCCCC3)cc21`, for which the outcome in assay [1], in assay [2], in assay [4] and in assay [5] was inactive. For the same molecule, the percent change from control (negative = decrease, positive = increase) in assay [3] is 11% (active). The activation in assay [6] was 39.5% (active).
On to `CC(C)(C)n1nnnc1C(c1ccc2ncccc2c1)N1CCSCC1` (configuration not stated), for which the result in assay [1] and in assay [2] was inactive. In [3], the percent change from control (negative = decrease, positive = increase) was 19% (active). The inhibition was 33% (active) in assay [4] and 84% (active) in assay [5]. Further, in assay [6], the activation is 140% (active).
On to `Cc1ccc2c(c1)C1CN(C)CCC1N2C(=S)Nc1ccc(Cl)cc1Cl` (configuration not stated), for which the outcome in [1], in assay [2], in assay [5] and in assay [6] was inactive. The percent change from control (negative = decrease, positive = increase) in [3] is -10% (active). The inhibition in assay [4] was 49.5% (active).
In the case of `Nc1c(C(=O)c2cccs2)sc2nsc(SCCN3CCCCC3)c12`, in assay [1], the membrane potential signal change was 238% (active). Moreover, the outcome in assay [2], in [4], in [5] and in assay [6] was inactive. Also, the percent change from control (negative = decrease, positive = increase) in [3] is 174% (active).
`O=C1c2ccccc2C(=O)c2c1cccc2N1CCN(CCO)CC1`: the membrane potential signal change in assay [1] was -367% (active). In addition, the values for the inhibition in assay [2], in assay [4] and in assay [5] were 64% (active), 60% (active) and 78.5% (active), respectively. The percent change from control (negative = decrease, positive = increase) in assay [3] is -80.5% (active). Moreover, the molecule was called inactive in [6].
For `COc1ccc(C(=O)C2CCCN(Cc3cccn3-c3ccccn3)C2)c(C)c1` (configuration not stated), the outcome in [1] and in assay [6] was inactive. Further, the inhibition was 140% (active) in assay [2]; 99% (active) in assay [4]; 107% (active) in assay [5]; 41.5% (active) in [7]; 89% (active) in assay [9]; 39.5% (active) in assay [10]. Further, in assay [3], the percent change from control (negative = decrease, positive = increase) is -17.5% (active). Besides, in assay [8], the fluorescence ratio (Tl flux) was 0.496.
Take `N#Cc1ccc(-c2nc3cc(Cl)ccc3c(=O)n2O)cc1`: in assay [11], the activation is 189% (active). The potentiation was 29.5% (active) in [12] and 176% (active) in assay [13]. Moreover, the result in [14] was inactive.
On to `Cn1c(/C(C#N)=C2/CCCCCN2)nc2ccccc21`, for which the outcome in assay [1], in [2], in assay [3], in [4], in [5] and in assay [6] was inactive.
